FBW7 activator: human FBW7 E3 ligase activation, primary screen; Q969H0; AlphaScreen FBW7–phospho-cyclin E peptide binding, activator screen; normalized activity (activation), % at 26.1 µM; actives 0.13% (n = 650,000); AID 1259310; in the data active = normalized activity above about 1.9%;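 note: purified mutant Fbw7 with reduced substrate affinity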
TEAD-YAP inh: TEAD-YAP interaction inhibition | HEK-TIYL cells, TEAD-Gal4/YAP UAS-luciferase luminescence | inhibition, % at 9.12 µM | actives 1.4% (n = 640,000); in the data active = inhibition above about 32%
MITF inh: blocks human microphthalmia-associated transcription factor | O75030 | inhibition, % at 2.6 µM | actives 0.91% (n = 650,000) | AlphaScreen MITF homodimerization, bead proximity signal; in the data active = inhibition above about 50%
Target sequence (O75030 whole entry, looked up): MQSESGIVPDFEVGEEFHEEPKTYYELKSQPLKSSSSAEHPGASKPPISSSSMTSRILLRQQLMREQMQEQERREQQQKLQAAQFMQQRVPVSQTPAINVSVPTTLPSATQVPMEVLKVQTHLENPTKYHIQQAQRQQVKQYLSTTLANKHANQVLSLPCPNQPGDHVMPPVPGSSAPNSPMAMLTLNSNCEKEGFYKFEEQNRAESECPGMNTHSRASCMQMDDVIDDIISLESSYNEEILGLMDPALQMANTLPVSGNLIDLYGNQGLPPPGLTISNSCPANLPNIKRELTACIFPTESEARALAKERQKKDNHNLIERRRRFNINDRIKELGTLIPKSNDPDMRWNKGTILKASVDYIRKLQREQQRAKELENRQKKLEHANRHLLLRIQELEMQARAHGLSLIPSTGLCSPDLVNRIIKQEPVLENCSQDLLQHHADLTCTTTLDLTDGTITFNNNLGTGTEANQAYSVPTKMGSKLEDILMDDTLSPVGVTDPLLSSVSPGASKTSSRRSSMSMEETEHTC
GPR151 ag: activates the human receptor GPR151 | Q8TDV0 | PathHunter beta-arrestin GPR151 cells, luminescence | activation, % at 11.2 µM | actives 1% (n = 650,000) | AID 1508602; in the data active = activation above about 4.9%
GPR151 conf act: confirmation of human GPR151 activators; activation, % at 11.2 µM; shares compounds with GPR151 ag; 6,700 tested, under 10 active; GPR151 PathHunter beta-arrestin cells, luminescence, 90 min; % of EA-reagent control over plate median;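 active = mean percent activation across replicates above the confirmation screen cutoff of 4.91%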
GPR119 ag: counter-screen for GPR151 activators: effect on human GPR119; shares compounds with GPR151 ag; activation, % at 11.2 µM; actives 0.3% (n = 6,700); GPR119 PathHunter beta-arrestin cells, luminescence, 90 min; 0 = compound-well median, 100 = enzyme-acceptor control;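 active = mean percent activation in the counterscreen above 29.09%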;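 note: counterscreen on off-target GPR119 to flag nonselective hits from the GPR151 activator screen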
Numbers stand for hits; n = inactive; x = no result given. Rows were chosen to be rich in hits. Some 3.5% of all compounds tested hit in one or more screens of this group.

SMILES | FBW7 activator | TEAD-YAP inh | MITF inh | GPR151 ag | GPR151 conf act | GPR119 ag
O=C(CCCc1ccccc1)Nc1ccc(F)cc1 | n | n | n | 6.1 | n | n
N#C/C(=C\c1cccc(Cl)c1)C(=O)NCc1ccccc1 | n | n | n | n | x | x
CCOC(=O)c1c(-c2ccccc2)oc2ccc(OCc3ccc(C(=O)OC)cc3)cc12 | n | n | n | 12 | n | n
Cc1cc(Br)ccc1OCC(=O)Nc1cccc([N+](=O)[O-])c1 | n | n | n | n | x | x
CC1=C(C(=O)Nc2ccc(F)cc2)C(c2ccsc2)C2=C(CC(C)(C)CC2=O)N1 (centres undefined) | n | n | n | n | x | x
O=C(OCc1ccccc1)/C(=C/c1cccc([N+](=O)[O-])c1)NC(=O)c1ccco1 | n | n | n | n | x | x
O=C(Cc1ccccc1)OCc1ccc(-c2ccc(Br)cc2)o1 | n | n | n | n | x | x
O=C(N/N=C/c1ccccc1C(F)(F)F)c1cccs1 | n | n | n | n | x | x
CN(Cc1ccn[nH]1)C(=O)c1cccc(OC2CCN(C(=O)C3CC3)CC2)c1 | n | n | n | 4.9 | n | n
O=C1CC(N2CCN(C3CCCCC3)CC2)C(=O)N1c1ccc(Cl)cc1 (centres undefined) | n | n | n | 6.8 | n | n
Clc1ccccc1-c1nnc2sc(Nc3ccccc3)nn12 | n | n | n | n | x | x
CCOc1cc(C=C(C(=O)OC)C(=O)OC)ccc1OCc1ccc([N+](=O)[O-])cc1 | n | n | n | 5.2 | n | n
CC12CCC(C(=O)NCCN3CCOCC3)(OC1=O)C2(C)C (centres undefined) | n | n | n | 5.9 | n | n
COCCn1nnnc1C(c1ccccc1F)N1CCN(c2ccc(F)cc2)CC1 (centres undefined) | n | n | n | n | x | x
CCOc1ccc(/C=N/Nc2snc(SC)c2C#N)cc1 | n | n | n | n | x | x
Cc1ccc(Cn2ccn(-c3cccc(Cl)c3)c(=O)c2=O)cc1 | n | n | n | n | x | x
O=C(CN1CCC(n2nnc3ccccc32)CC1)NCc1ccc(F)cc1 | n | n | n | n | x | x
COCCCNC(=O)c1ccc2c(c1)NC(=O)/C(=C\c1ccc(OC)cc1)S2 | n | n | n | 7.2 | n | n
CC(C)CCNC(=O)C1CC(=O)N(C2CCCCCC2)C1 (centres undefined) | n | n | n | 10 | n | n
COc1cc(/C=N/NC(=O)c2cc(C)[nH]n2)c(Br)c(Br)c1O | n | n | n | n | x | x
O=C1C2C3CCC(C3)C2C(=O)N1c1ccc(OS(=O)(=O)c2ccccc2)cc1 (centres undefined) | n | n | n | 7.6 | n | n
CCOc1ccc(C(=O)Nc2nc3ccc(OC)cc3s2)cc1[N+](=O)[O-] | n | n | n | n | x | x
CCOc1ccc(-n2c(CNC(=O)c3ccccc3)nnc2SCC(=O)N2N=C(c3cccs3)CC2c2ccc(OC)cc2)cc1 (centres undefined) | n | n | n | n | x | x
NC(=O)C1CCCc2c1[nH]c1c(C(=O)O)cccc21 (centres undefined) | n | n | n | 6.1 | n | n
COCCCNC(=O)CN(c1ccc(I)cc1)S(C)(=O)=O | n | n | n | 6.7 | n | n
SMILES | FBW7 activator | TEAD-YAP inh | MITF inh | GPR151 ag | GPR151 conf act | GPR119 ag
COc1ccc(/C=N/NC(=O)CCC(=O)Nc2ccc(Cl)cc2C)cc1 | n | n | n | 5.3 | n | n
COc1ccccc1OCC(=O)Nc1ncc(Cc2ccc(Br)cc2)s1 | n | n | n | n | x | x
O=C(CCc1ccccc1)NC(=S)Nc1ccc(S(=O)(=O)N2CCOCC2)cc1 | n | n | n | n | x | x
Cc1ccc(NC(=O)/C(C#N)=C/c2cn(CC(N)=O)c3ccccc23)cc1C | n | n | n | n | x | x
COc1ccc(/C=C(\C#N)C(=O)Nc2ccccn2)cc1 | n | n | n | 5.1 | n | n
CCOC(=O)N1CCN(C(=O)CN2C(=O)c3ccccc3C2=O)CC1 | n | n | n | n | x | x
CC(C)[C@H](NC(N)=O)C(=O)Nc1ccc(I)cc1 | n | n | n | 5.9 | n | n
O=S(=O)(NCCSc1nnnn1-c1ccccc1)c1ccccc1 | n | n | n | 8.7 | n | n
CCOC(=O)C(C)N1C(=O)S/C(=C/c2cc(Cl)cc(OC)c2O)C1=O (centres undefined) | n | n | n | 6.7 | n | n
CC(=O)Nc1ccc(S(=O)(=O)Nc2nnc(-c3ccc(F)cc3)s2)cc1 | n | n | n | 6.7 | n | n
O=C(CCCSc1ccc(NC(=O)C2CC2)nn1)NCc1ccccc1Cl | n | n | n | n | x | x
Cn1nccc1Nc1cccc(C(=O)NCCOc2ccccc2)n1 | n | n | n | 11 | n | n
C=CCOc1ccccc1CN1CCc2nncn2CC1 | n | n | n | 7.4 | n | n
CCOC(=O)N1CCN(C(=O)Cn2nnnc2CN(C)C(C)C)CC1 | n | n | n | 5.2 | n | n
Cc1ncc(CO)c2cc(-c3nnc(Nc4ccccc4F)s3)c(=O)oc12 | n | n | n | 5.8 | n | n
O=C(NC(=S)Nc1cccnc1Cl)c1cccc(F)c1 | n | n | n | n | x | x
Cc1ccccc1-c1nnc(SCC(=O)Nc2ccc(N3CCCCC3)cc2)n1N | n | n | n | n | x | x
CN(Cc1ccccc1)C(=O)Cn1ncc2ccsc2c1=O | n | n | n | 5.6 | n | n
O=C1CCCN1CCCNc1nc(N2CCN(c3ccccn3)CC2)nc2c1ncn2CCN1CCCC1=O | n | n | n | n | x | x
CCC1CCCCN1c1ncnc(N)c1[N+](=O)[O-] (centres undefined) | n | n | n | n | x | x
Nc1ccc2oc(-c3ccc(F)cc3)nc2c1 | n | n | n | n | x | x
Cc1c(Cl)cccc1NC(=O)c1cc([N+](=O)[O-])ccc1N1CCN(C)CC1 | n | n | n | 6.2 | n | n
O=C(Nc1ccc2c(c1)OCO2)N1CCN(C2CCCCC2)CC1 | n | n | n | n | x | x
COc1ccccc1C1CCCN1Cc1c(C(=O)N(C)C)nc2ccc(Cl)cn12 (centres undefined) | n | n | n | n | x | x
COc1ccc(C(C)=O)cc1CSc1nc2ccccc2c(=O)n1CCc1ccc(OC)c(OC)c1 | n | n | n | 6.9 | n | n
SMILES | FBW7 activator | TEAD-YAP inh | MITF inh | GPR151 ag | GPR151 conf act | GPR119 ag
NC(=O)C[n+]1cccc(/C=N/O)c1 | n | n | n | 6.3 | n | n
O=C(N/N=C\c1c(O)ccc2ccccc12)c1cncc(Br)c1 | n | n | n | n | x | x
Cc1sc2ncnc(NCCc3ccccc3)c2c1C | n | n | n | 5.4 | n | n
CN(C)Cc1cc(-c2ccccc2)ccc1OCC(=O)NCc1nc2ccccc2[nH]1 | n | n | n | n | x | x
CC1CCCCN1C(=O)Cn1c(=O)n(-c2ccc(F)cc2)c(=O)c2sccc21 (centres undefined) | n | n | n | 5.2 | n | n
CCOc1cc(-c2noc(CCC(=O)NC)n2)cc(Br)c1OC | n | n | n | 6.6 | n | n
CC(=O)Nc1ccc(C(=O)OCC(=O)Nc2cccc(C#N)c2)cc1 | n | n | n | n | x | x
CCOC(=O)c1c(NC(=O)Cc2ccc([N+](=O)[O-])cc2)sc2ccccc12 | n | n | n | n | x | x
